# Experimental data: PubChem BioAssay (EPA / NIEHS)
# Records with an inconclusive call do not appear. The source made the active and inactive calls. How the source made its calls, unless noted: active means hit-call score of the fitted dose curve at least 0.9, where 1 is the maximum; inconclusive means response in the unintended direction; inactive means score below 0.9.
# Tests used:
# [1] = biological target: CCAAT/enhancer-binding protein beta (Homo sapiens) (UniProt P17676); assay: ATG_C_EBP_CIS: Attagene CIS-FACTORIAL HepG2 Assay for human CCAAT/Enhancer Binding Protein (C/EBP) beta (AID 2282927; active means hit-call score of the fitted dose curve at least 0.9, where 1 is the maximum; inactive means score below 0.9); conditions: HepG2 Attagene cis-factorial transcription factor reporter; actives raise or lower the signal
# Procedure, shortened: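 Endogenous C/EBPb-driven reporter transcripts measured in transfected human HepG2 cells at 24 h via RT-PCR and capillary electrophoresis of labelled fragments. Activity fitted in both directions relative to DMSO baseline.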
# [2] = ATG_CMV_CIS: Attagene CIS-FACTORIAL HepG2 Assay for human CMV (Internal Marker) (AID 2282928; active means hit-call score of the fitted dose curve at least 0.9, where 1 is the maximum; inactive means score below 0.9;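 further: endpoint acts as a background internal control marker rather than a target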); conditions: HepG2 CMV promoter reporter, transcription factor profiling; actives raise or lower the signal
# Procedure, shortened: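 Readout: fluorescent reporter cDNA fragments separated by capillary electrophoresis after RT-PCR and HpaI cut. Cells: HepG2 carrying transfected cis-promoter reporter constructs, dosed 24 h. Endpoint serves as background internal-marker control, fit bidirectionally versus DMSO.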
# [3] = ATG_DR4_LXR_CIS: Attagene CIS-FACTORIAL HepG2 Assay for human Liver X Receptor (LXR), DR4 submotif (AID 2282929; active means hit-call score of the fitted dose curve at least 0.9, where 1 is the maximum; inactive means score below 0.9); conditions: HepG2 Attagene DR4 cis-reporter, mRNA transcription; actives raise or lower the signal
# Procedure, shortened: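 Measures endogenous transcription factor activity via a DR4-driven reporter transcript in human HepG2 cells. Compounds incubated 24 h; mRNA quantified by RT-PCR and capillary electrophoresis, analysed as gain or loss of signal versus DMSO.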
# [4] = ATG_AP_1_CIS: Attagene CIS-FACTORIAL HepG2 Assay for human Activator Protein 1 (AP-1) (AID 2282931; active means hit-call score of the fitted dose curve at least 0.9, where 1 is the maximum; inactive means score below 0.9); conditions: HepG2 Attagene cis-factorial AP-1 reporter mRNA; actives raise or lower the signal
# Procedure, shortened: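 Bidirectional concentration-response fitting against DMSO controls. Underlying signal: reporter mRNA from cis-promoter constructs in transiently transfected HepG2, measured after 24 h by RT-PCR and capillary electrophoresis.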
# [5] = ATG_AP_2_CIS: Attagene CIS-FACTORIAL HepG2 Assay for human Activator Protein 2 (AP-2) (AID 2282932; active means hit-call score of the fitted dose curve at least 0.9, where 1 is the maximum; inactive means score below 0.9); conditions: HepG2 AP-2 cis-reporter, Attagene transcription factor profiling; actives raise or lower the signal
# Procedure, shortened: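 Transiently transfected HepG2 cells are exposed to chemical for 24 h. Reporter transcripts are then measured as fluorescence following RT-PCR and capillary separation, and gain- or loss-of-signal is fitted relative to DMSO.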
# [6] = ATG_BRE_CIS: Attagene CIS-FACTORIAL HepG2 Assay for human Bone Morphogenetic Protein (BMP) Response Element (BRE) (AID 2282933; active means hit-call score of the fitted dose curve at least 0.9, where 1 is the maximum; inactive means score below 0.9); conditions: HepG2 BMP response element reporter, Attagene transcription factor profiling; actives raise or lower the signal
# Procedure, shortened: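 Fluorescence-labelled reporter cDNA fragments, separated by capillary electrophoresis, gave the signal for this component of a 52-readout multiplex. HepG2 cells were transfected, exposed to chemicals for 24 h, and compared with DMSO using bidirectional fitting.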
# [7] = biological target: Transcription factor E2F1 (Homo sapiens) (UniProt Q01094); assay: ATG_E2F_CIS: Attagene CIS-FACTORIAL HepG2 Assay for human E2F Transcription Factor 1 (AID 2282935; active means hit-call score of the fitted dose curve at least 0.9, where 1 is the maximum; inactive means score below 0.9); conditions: HepG2 Attagene cis-reporter, E2F reporter RNA transcripts; actives raise or lower the signal
# Procedure, shortened: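 Fluorescent RT-PCR products, digested with HpaI for 2 h at 37 C, are separated by capillary electrophoresis. Source RNA comes from transfected HepG2 cultures treated for 24 h.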
# [8] = ATG_E_Box_CIS: Attagene CIS-FACTORIAL HepG2 Assay for human Enhancer Box (E-box) (AID 2282936; active means hit-call score of the fitted dose curve at least 0.9, where 1 is the maximum; inactive means score below 0.9); conditions: HepG2 E-box cis-reporter transcription, actives raise or lower the signal
# Procedure, shortened: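 Fluorescent reporter fragments separated by capillary electrophoresis gave the signal; mRNA came from HepG2 cells transfected with cis-element reporters and treated 24 h. Curves fitted bidirectionally relative to DMSO controls.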
# [9] = ATG_M_61_CIS: Attagene CIS-FACTORIAL HepG2 Assay for M61 Transcription Factor (Internal Marker) (AID 2282937; active means hit-call score of the fitted dose curve at least 0.9, where 1 is the maximum; inactive means score below 0.9); conditions: HepG2 Attagene CIS-FACTORIAL M61 internal marker reporter; actives raise or lower the signal
# Procedure, shortened: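 Fluorescence from labelled cDNA fragments, separated by capillary electrophoresis, quantifies reporter induction. HepG2 cells bearing transiently transfected cis-promoter MRTUs were incubated with test chemical for 24 h; DMSO defined baseline for gain/loss fitting.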
# [10] = ATG_EGR_CIS: Attagene CIS-FACTORIAL HepG2 Assay for human Early Growth Response 1 (EGR1) (AID 2282938; active means hit-call score of the fitted dose curve at least 0.9, where 1 is the maximum; inactive means score below 0.9); conditions: HepG2 Attagene CIS-FACTORIAL EGR reporter mRNA; actives raise or lower the signal
# Procedure, shortened: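 Cell-based multiplex transcription assay: HepG2 carrying transfected cis-element reporter units, 24 h chemical treatment. Fluorescence from capillary electrophoresis of RT-PCR products gives mRNA levels; fitting is bidirectional relative to DMSO.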
# [11] = ATG_Ets_CIS: Attagene CIS-FACTORIAL HepG2 Assay for human Erythroblast Transformation Specific (ETS) (AID 2282941; active means hit-call score of the fitted dose curve at least 0.9, where 1 is the maximum; inactive means score below 0.9); conditions: HepG2 ETS cis-reporter transcription, actives raise or lower the signal
# Procedure, shortened: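 RT-PCR/capillary electrophoresis fluorescence read-out of reporter mRNA; HepG2 transient multi-reporter transfection; 24 h compound exposure; gain or loss of signal fitted bidirectionally relative to DMSO.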
# [12] = ATG_GATA_CIS: Attagene CIS-FACTORIAL HepG2 Assay for human GATA Binding Protein (AID 2282944; active means hit-call score of the fitted dose curve at least 0.9, where 1 is the maximum; inactive means score below 0.9); conditions: HepG2 GATA cis-element reporter, Attagene multiplex mRNA; actives raise or lower the signal
# Procedure, shortened: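 Cells: HepG2, transiently transfected with cis-regulated reporter transcription units. Exposure: 24 h. Detection: RT-PCR plus capillary electrophoresis of FAM-labeled fragments. Analysis: bidirectional, DMSO as baseline.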
# [13] = ATG_GLI_CIS: Attagene CIS-FACTORIAL HepG2 Assay for human Zinc Finger Protein GLI1 (AID 2282945; active means hit-call score of the fitted dose curve at least 0.9, where 1 is the maximum; inactive means score below 0.9); conditions: HepG2, Attagene cis-factorial reporter mRNA, GLI element; actives raise or lower the signal
# Procedure, shortened: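 Bidirectional curve fits relative to DMSO, using reporter mRNA levels from RT-PCR plus capillary electrophoresis. Cells were HepG2 transiently carrying cis-regulated reporter constructs, harvested 24 h after dosing.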
# [14] = ATG_ISRE_CIS: Attagene CIS-FACTORIAL HepG2 Assay for human Interferon Regulatory Factor 1 (IRF1) binding to an Interferon-Stimulated Response Element (ISRE) (AID 2282948; active means hit-call score of the fitted dose curve at least 0.9, where 1 is the maximum; inactive means score below 0.9); conditions: HepG2 ISRE cis-reporter (Attagene), mRNA transcription readout; actives raise or lower the signal
# Procedure, shortened: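 Read-out: fluorescent RT-PCR products resolved by capillary electrophoresis, reporting endogenous transcription factor activity via ISRE-driven reporter mRNA in transfected HepG2 cells dosed for 24 h; gain or loss fitted relative to DMSO.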
# [15] = ATG_M_32_CIS: Attagene CIS-FACTORIAL HepG2 Assay for M32 Transcription Factor (Internal Marker) (AID 2282949; active means hit-call score of the fitted dose curve at least 0.9, where 1 is the maximum; inactive means score below 0.9;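 further: background control marker of the multiplexed CIS panel rather than a real target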); conditions: HepG2 Attagene cis-factorial M32 reporter, mRNA; actives raise or lower the signal
# Procedure, shortened: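 Using DMSO as baseline, bidirectional curve fits were applied to reporter mRNA signals. These came from transiently transfected HepG2 cells exposed for 24 h, with RNA analysed by RT-PCR, FAM primer extension, HpaI digestion and CE.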
# [16] = ATG_M_06_CIS: Attagene CIS-FACTORIAL HepG2 Assay for M06 Transcription Factor (Internal Marker) (AID 2282950; active means hit-call score of the fitted dose curve at least 0.9, where 1 is the maximum; inactive means score below 0.9); conditions: HepG2 Attagene CIS-FACTORIAL M06 internal marker reporter; actives raise or lower the signal
# Procedure, shortened: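 Measured 24 h post-dosing in transiently transfected HepG2 cells, this internal-marker endpoint reports reporter mRNA via RT-PCR with fluorescent primer extension and capillary electrophoresis. DMSO served as negative control and baseline for bidirectional fitting.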
# [17] = ATG_MRE_CIS: Attagene CIS-FACTORIAL HepG2 Assay for human Metal Responsive Element (MRE) (AID 2282954; active means hit-call score of the fitted dose curve at least 0.9, where 1 is the maximum; inactive means score below 0.9); conditions: HepG2 MRE cis-reporter transcription, Attagene multiplex; actives raise or lower the signal
# Procedure, shortened: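 Multiplexed cis-reporter assay in human HepG2 liver cells, 24 h incubation with test chemical. Reporter transcripts measured by RT-PCR and capillary electrophoresis; values from bidirectional curve fitting versus DMSO.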
# [18] = ATG_PXRE_CIS: Attagene CIS-FACTORIAL HepG2 Assay for human Pregnane X Receptor Element (PXRE) (AID 2282957; active means hit-call score of the fitted dose curve at least 0.9, where 1 is the maximum; inactive means score below 0.9); conditions: HepG2 Attagene CIS-FACTORIAL PXRE reporter, mRNA; actives raise or lower the signal
# Procedure, shortened: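 Bidirectional activity, baselined to DMSO, derived from reporter mRNA fluorescence (RT-PCR plus capillary electrophoresis) in HepG2 cells bearing cis-promoter reporter units, 24 h exposure.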
# [19] = ATG_Sox_CIS: Attagene CIS-FACTORIAL HepG2 Assay for human SRY-box transcription factor (SOX) (AID 2282960; active means hit-call score of the fitted dose curve at least 0.9, where 1 is the maximum; inactive means score below 0.9); conditions: HepG2 Attagene cis-factorial SOX reporter, mRNA; actives raise or lower the signal
# Procedure, shortened: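 After 24 h of chemical treatment, transfected HepG2 reporter cells are lysed for total RNA. Transcript levels come from RT-PCR with labelled primer extension and capillary electrophoresis, analysed bidirectionally versus DMSO.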
# [20] = biological target: Androgen receptor (Homo sapiens) (UniProt P10275); assay: ATG_AR_TRANS: Attagene TRANS-FACTORIAL HepG2 Assay for human Androgen Receptor (AR) (AID 2282973); conditions: HepG2 Attagene TRANS-FACTORIAL AR reporter transcription
# Procedure, shortened: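 Chimeric nuclear receptor–Gal4 activity was assessed in human HepG2 hepatocytes after 24 h chemical dosing. Induced reporter mRNA was detected via labelled RT-PCR fragments on capillary electrophoresis, and gain of signal was analysed against DMSO.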
# Sequence of Androgen receptor (Homo sapiens) (P10275 whole entry, looked up, the tested form may be a part): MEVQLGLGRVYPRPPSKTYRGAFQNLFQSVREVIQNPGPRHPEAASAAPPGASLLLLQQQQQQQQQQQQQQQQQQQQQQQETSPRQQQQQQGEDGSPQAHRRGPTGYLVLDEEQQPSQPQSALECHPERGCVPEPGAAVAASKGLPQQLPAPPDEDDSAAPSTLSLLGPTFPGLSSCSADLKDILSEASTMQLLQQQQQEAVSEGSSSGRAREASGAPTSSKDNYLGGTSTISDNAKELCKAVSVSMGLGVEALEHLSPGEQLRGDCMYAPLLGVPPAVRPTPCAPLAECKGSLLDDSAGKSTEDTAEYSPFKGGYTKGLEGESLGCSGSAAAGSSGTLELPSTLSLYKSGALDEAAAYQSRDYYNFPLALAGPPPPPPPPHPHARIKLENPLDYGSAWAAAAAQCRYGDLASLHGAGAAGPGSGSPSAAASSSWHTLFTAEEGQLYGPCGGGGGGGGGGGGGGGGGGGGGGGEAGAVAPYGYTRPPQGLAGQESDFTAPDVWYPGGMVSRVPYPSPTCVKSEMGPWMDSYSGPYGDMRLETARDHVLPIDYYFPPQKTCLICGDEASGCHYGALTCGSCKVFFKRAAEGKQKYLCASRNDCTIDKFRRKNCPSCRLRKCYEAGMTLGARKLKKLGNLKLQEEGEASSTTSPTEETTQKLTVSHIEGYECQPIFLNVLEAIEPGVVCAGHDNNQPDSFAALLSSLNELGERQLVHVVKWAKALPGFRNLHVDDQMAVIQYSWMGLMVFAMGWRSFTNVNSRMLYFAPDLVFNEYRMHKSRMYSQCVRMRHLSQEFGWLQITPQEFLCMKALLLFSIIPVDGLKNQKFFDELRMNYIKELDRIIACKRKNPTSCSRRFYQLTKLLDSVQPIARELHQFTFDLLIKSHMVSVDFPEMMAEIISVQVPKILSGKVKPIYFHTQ
# Sequence of Transcription factor E2F1 (Homo sapiens) (Q01094 whole entry, looked up): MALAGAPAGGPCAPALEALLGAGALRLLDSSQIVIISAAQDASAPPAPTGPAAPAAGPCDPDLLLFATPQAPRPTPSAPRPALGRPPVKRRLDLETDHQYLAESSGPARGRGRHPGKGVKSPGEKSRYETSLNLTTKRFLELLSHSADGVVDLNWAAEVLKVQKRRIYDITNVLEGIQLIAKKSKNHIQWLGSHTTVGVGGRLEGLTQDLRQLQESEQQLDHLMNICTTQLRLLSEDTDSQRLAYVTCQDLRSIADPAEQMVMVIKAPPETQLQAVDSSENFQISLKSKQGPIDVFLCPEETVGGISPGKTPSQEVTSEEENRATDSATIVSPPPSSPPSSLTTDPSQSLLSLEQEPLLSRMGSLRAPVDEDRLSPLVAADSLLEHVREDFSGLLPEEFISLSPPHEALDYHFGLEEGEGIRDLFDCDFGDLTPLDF
# Sequence of CCAAT/enhancer-binding protein beta (Homo sapiens) (P17676 whole entry, looked up, the tested form may be a part): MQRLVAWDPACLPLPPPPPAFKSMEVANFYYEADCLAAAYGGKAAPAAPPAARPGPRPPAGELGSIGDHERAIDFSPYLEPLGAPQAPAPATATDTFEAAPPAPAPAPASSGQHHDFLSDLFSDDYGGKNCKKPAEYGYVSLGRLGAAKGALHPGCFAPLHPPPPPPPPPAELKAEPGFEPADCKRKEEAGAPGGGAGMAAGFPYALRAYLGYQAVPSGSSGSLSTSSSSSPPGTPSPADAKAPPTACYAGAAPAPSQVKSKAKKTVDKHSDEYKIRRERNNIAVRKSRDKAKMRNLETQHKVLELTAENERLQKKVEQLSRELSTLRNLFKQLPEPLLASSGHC
compound,measurement,setting,value
CC(C)[C@@H](C(=O)O[C@@H](C#N)c1cccc(Oc2ccccc2)c1)c1ccc(Cl)cc1,outcome,[1],inactive
same,outcome,[2],inactive
same,AC50,[3],9.57 µM (active)
same,outcome,[4],inactive
same,outcome,[5],inactive
same,outcome,[6],inactive
same,outcome,[7],inactive
same,outcome,[8],inactive
same,outcome,[9],inactive
same,outcome,[10],inactive
same,outcome,[11],inactive
same,outcome,[12],inactive
same,outcome,[13],inactive
same,outcome,[14],inactive
same,outcome,[15],inactive
same,outcome,[16],inactive
same,outcome,[17],inactive
same,AC50,[18],0.678 µM (active)
same,outcome,[19],inactive
CC1CCC(C(C)C)C(O)C1 (stereo not given),outcome,[20],inactive
CC=CCO,outcome,[20],inactive
O=C(Nc1ccccc1)c1cc([N+](=O)[O-])ccc1Cl,outcome,[20],inactive
CC1COC(=O)O1 (stereo not given),outcome,[20],inactive
CCCCOCCOCCOCc1cc2c(cc1CCC)OCO2,outcome,[20],inactive
O=C(NS(=O)(=O)/C=C/c1cccs1)c1ccc(F)cc1Br,outcome,[20],inactive
CCCCCCCCCCCCOCCO,outcome,[20],inactive
O=C(O)C(F)(F)OC(F)(F)C(F)(F)OC(F)(F)C(F)(F)OC(F)(F)C(F)(F)C(F)(F)C(F)(F)F,outcome,[20],inactive
NC(=O)c1nc(-c2cccc(-c3cc(F)ccc3OCC(F)(F)C(F)(F)F)c2)n[nH]1,outcome,[20],inactive
CCC(=O)OC/C=C(\C)CCC=C(C)C,outcome,[20],inactive
NCC(F)(F)C(F)(F)C(F)(F)C(F)(F)C(F)(F)C(F)(F)C(F)(F)F,outcome,[20],inactive
CO[Si](CCC1CCC2OC2C1)(OC)OC (stereo not given),outcome,[20],inactive
COc1ccc(C(=O)/C(Br)=C\C(=O)O)cc1,outcome,[20],inactive
CN(C)C(=O)Nc1ccc(Cl)c(Cl)c1,outcome,[20],inactive
c1cc[nH]c1,outcome,[20],inactive
CCCCCCCCCc1ccc(OCCO)cc1,outcome,[20],inactive
O=[N+]([O-])c1cc(C(F)(F)F)ccc1Cl,outcome,[20],inactive
CC(C)(c1ccc(O)cc1)c1ccc(O)cc1,outcome,[20],inactive
O=C[C@H](O)[C@H](O)[C@H](O)CO,outcome,[20],inactive
CCC(C)c1cc([N+](=O)[O-])cc([N+](=O)[O-])c1OC(=O)OC(C)C (stereo not given),outcome,[20],inactive
O=c1c(-c2ccc(O)cc2)coc2cc(O)cc(O)c12,outcome,[20],inactive
CCCCCCCCCC(=O)O,outcome,[20],inactive
O=c1cccc[nH]1,outcome,[20],inactive
OCCCS,outcome,[20],inactive
C=CCOCC(CO)(CO)CO,outcome,[20],inactive
CC1(C)C(=O)N(Br)C(=O)N1Br,outcome,[20],inactive
FC1(F)C=CC(F)(F)C1(F)F,outcome,[20],inactive
CCCCCCCCCCCCCCCCCC[N+](C)(C)C,AC50,[20],14.5 µM (active)
Cc1nc(-c2ccc3c(c2)CCN(CCC2CCC(NC(=O)/C=C/c4ccc(F)cc4)CC2)CC3)no1 (stereo not given),outcome,[20],inactive
CCO[Si](CCC(F)(F)C(F)(F)C(F)(F)C(F)(F)C(F)(F)C(F)(F)F)(OCC)OCC,outcome,[20],inactive
ON(Cc1ccccc1)Cc1ccccc1,outcome,[20],inactive
